According to ChEMBL document CHEMBL3988442, “University of Dundee, Small-Polar-MMV Screening Library” (2021):
For some assays here: Results with a measured potency or affinity are listed apart.

What was measured:
Set-up in all cases: scale not given: direction of the effect not stated beside the values
[1] = molecular target: Protein translocase subunit SecA (Escherichia coli (strain K12)) (UniProt P10408); experiment: Assay to Identify E. coli SecA ATPase Inhibitors; assay type: functional; settings: 30 µM
Chain of Protein translocase subunit SecA (Escherichia coli (strain K12)) (P10408 whole entry): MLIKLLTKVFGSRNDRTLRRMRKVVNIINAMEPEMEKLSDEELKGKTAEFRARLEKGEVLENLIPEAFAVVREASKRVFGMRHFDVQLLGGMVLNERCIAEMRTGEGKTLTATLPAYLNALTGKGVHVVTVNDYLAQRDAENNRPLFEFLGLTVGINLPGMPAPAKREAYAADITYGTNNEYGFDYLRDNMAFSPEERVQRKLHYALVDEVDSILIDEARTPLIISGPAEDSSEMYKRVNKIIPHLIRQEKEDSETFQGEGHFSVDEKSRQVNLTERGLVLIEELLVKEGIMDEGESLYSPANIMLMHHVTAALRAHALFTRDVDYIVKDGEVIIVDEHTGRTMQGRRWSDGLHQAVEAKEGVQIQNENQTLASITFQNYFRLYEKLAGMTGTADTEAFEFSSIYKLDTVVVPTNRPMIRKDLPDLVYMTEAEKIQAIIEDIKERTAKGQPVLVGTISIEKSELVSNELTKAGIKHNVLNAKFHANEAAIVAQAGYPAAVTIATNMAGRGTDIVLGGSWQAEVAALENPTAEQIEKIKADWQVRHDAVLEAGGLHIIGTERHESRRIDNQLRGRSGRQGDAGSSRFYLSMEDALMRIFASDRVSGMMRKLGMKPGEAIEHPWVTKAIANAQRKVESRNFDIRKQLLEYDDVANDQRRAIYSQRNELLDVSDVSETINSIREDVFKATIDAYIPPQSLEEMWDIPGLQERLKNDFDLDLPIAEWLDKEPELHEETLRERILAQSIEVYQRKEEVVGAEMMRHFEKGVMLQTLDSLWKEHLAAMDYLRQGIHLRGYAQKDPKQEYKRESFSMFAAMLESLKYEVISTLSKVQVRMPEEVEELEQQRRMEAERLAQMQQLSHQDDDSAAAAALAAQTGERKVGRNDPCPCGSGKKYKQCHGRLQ

[2] = molecular target: T1, Ubiquitin-activating enzyme e1, putative (Leishmania donovani (strain BPK282A1)) (UniProt E9BSI1); experiment: Leishmania donovani Ubiquitin Activating Enzyme (LdE1); assay type: functional; settings: 30 µM
T1 sequence (whole entry): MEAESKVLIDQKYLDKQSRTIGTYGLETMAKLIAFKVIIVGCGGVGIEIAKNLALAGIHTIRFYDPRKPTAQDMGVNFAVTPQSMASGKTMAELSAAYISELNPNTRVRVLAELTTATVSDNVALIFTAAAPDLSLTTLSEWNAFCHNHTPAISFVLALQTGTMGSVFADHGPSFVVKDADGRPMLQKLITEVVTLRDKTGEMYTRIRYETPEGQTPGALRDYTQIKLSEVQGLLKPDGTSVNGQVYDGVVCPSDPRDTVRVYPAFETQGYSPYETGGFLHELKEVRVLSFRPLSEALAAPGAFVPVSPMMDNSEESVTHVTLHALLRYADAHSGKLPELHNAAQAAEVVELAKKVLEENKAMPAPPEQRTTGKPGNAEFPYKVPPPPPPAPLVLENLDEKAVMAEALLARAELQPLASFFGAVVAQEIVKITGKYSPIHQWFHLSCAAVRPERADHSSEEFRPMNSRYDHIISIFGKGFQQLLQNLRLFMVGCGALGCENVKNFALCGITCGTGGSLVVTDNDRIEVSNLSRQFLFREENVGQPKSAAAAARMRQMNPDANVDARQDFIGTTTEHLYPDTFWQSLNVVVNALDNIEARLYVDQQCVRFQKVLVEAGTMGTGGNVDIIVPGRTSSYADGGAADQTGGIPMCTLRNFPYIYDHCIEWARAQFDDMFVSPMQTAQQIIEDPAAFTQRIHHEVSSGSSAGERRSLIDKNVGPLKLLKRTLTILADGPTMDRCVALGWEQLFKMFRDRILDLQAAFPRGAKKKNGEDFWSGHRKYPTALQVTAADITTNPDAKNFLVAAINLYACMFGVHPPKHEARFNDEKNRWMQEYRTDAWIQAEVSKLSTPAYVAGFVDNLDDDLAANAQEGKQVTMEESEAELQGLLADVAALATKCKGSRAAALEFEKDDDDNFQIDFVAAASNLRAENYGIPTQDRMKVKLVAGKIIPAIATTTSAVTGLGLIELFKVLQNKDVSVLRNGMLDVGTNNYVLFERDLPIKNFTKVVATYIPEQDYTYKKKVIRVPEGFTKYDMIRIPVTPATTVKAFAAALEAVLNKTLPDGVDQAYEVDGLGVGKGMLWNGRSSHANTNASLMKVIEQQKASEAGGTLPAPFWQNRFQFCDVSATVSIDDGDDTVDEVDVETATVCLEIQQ

[3] = molecular target: AMP-activated protein kinase, AMPK (Homo sapiens) (UniProt P54646+O43741+P54619+Q9UGJ0+Q9Y478+Q13131+Q9UGI9); experiment: AMP-dependent Kinase enzyme assay. An in vitro enzyme assay that detects ADP turnover that is directly proportional to AMPK activity. This uses naive AMPK that is activated during the assay with MK-8722; assay type: functional; settings: 30 µM
[4] = molecular target: Sialic acid-binding Ig-like lectin 9 (Homo sapiens) (UniProt Q9Y336); experiment: Hs-Siglec9 ALPHAscreen SOP 20170721; settings: 10 µM
Chain of Sialic acid-binding Ig-like lectin 9 (Homo sapiens) (Q9Y336 whole entry): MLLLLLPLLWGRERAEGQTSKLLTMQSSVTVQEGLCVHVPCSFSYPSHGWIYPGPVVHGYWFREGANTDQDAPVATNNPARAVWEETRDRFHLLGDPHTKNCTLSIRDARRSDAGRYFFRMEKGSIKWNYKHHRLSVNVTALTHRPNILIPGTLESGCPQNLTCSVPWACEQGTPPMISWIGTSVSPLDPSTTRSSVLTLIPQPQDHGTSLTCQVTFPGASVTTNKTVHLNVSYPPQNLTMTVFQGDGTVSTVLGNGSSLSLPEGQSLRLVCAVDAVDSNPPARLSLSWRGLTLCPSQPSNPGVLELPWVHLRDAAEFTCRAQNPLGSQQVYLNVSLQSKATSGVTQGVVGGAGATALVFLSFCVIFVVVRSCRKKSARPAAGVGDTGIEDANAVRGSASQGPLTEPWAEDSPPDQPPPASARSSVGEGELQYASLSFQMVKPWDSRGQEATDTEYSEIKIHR

[5] = test system: Trypanosoma cruzi; experiment: Trypanosoma cruzi phosphomannomutase and mannose-1-phosphate guanylyltransferase assay; assay type: functional; settings: 10 µM
[6] = molecular target: T2, Arginase-2, mitochondrial (Homo sapiens) (UniProt P78540); experiment: in vitro enzyme assay to detect the production of urea directly proportional to the activity of Arginase II; assay type: functional; settings: 33.3 µM; further: in the data most compounds retested in dose-response had high values
T2 sequence (whole entry): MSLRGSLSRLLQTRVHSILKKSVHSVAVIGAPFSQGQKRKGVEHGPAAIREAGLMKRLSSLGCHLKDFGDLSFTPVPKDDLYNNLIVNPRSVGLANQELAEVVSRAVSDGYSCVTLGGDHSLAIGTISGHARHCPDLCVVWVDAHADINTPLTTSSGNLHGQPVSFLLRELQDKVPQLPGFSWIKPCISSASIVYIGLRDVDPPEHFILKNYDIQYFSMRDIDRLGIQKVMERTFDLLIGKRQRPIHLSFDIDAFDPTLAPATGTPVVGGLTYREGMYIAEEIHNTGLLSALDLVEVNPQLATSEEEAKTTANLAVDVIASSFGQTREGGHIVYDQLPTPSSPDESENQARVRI

[7] = molecular target: T3, Proteasome subunit beta (Trypanosoma cruzi) (UniProt O96673); experiment: Trypanosoma cruzi proteasome chymotrypsin-like activity (TcProtChymo) assay.; further: in the data most compounds retested in dose-response had high values; assay type: functional; settings: 9.37 µM
T3 sequence (whole entry): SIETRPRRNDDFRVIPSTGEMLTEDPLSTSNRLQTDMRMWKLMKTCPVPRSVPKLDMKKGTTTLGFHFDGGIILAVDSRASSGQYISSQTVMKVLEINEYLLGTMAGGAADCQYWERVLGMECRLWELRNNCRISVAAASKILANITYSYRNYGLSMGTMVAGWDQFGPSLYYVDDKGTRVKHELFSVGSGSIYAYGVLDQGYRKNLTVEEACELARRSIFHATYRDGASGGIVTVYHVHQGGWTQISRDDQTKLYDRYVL

[8] = species: Homo sapiens; experiment: To identify inhibition of the IFN signalling (Jak-Stat) pathway via expression of an eGFP reporter gene under the control of an IFN-stimulated response element (ISRE) containing MxA promoter.; assay type: functional; settings: 30 µM
[9] = molecular target: T4, Tyrosyl-tRNA synthetase, putative (Trypanosoma cruzi (strain CL Brener)) (UniProt Q4DSP6); experiment: Trypanosoma cruzi tyrosyl tRNA synthetase (TcYRS) _High Tyrosine SOP; assay type: functional; settings: 30 µM; further: in the data most compounds retested in dose-response had high values
T4 sequence (whole entry): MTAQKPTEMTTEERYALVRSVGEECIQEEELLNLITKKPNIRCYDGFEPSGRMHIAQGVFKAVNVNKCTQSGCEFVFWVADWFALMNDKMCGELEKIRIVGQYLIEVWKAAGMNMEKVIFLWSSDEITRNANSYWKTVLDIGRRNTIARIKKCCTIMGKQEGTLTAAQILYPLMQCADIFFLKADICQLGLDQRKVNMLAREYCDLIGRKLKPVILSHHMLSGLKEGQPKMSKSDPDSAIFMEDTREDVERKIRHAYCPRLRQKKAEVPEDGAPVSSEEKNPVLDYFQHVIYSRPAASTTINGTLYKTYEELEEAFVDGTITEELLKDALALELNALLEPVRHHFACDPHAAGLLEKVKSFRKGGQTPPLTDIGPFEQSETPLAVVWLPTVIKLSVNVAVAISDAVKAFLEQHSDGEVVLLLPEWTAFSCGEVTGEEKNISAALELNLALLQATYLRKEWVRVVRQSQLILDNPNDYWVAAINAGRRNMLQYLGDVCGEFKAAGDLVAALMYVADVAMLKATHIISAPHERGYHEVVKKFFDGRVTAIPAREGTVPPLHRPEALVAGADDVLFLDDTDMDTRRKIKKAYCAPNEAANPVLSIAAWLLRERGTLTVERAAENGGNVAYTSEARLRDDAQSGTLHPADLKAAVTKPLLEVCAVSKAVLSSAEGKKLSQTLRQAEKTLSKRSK

[10] = molecular target: T4, Tyrosyl-tRNA synthetase, putative (Trypanosoma cruzi (strain CL Brener)); experiment: Trypanosoma cruzi tyrosyl tRNA synthetase (TcYRS) SOP; assay type: functional; settings: 30 µM
[11] = molecular target: Chromo domain-containing protein 1 (Saccharomyces cerevisiae (strain ATCC 204508 / S288c) (Baker's yeast)) (UniProt P32657); experiment: ScCHD-1 Enzyme Inhibition Assay; assay type: functional; settings: 30 µM; further: in the data most compounds retested in dose-response had high values
Chain of Chromo domain-containing protein 1 (Saccharomyces cerevisiae (strain ATCC 204508 / S288c) (Baker's yeast)) (P32657 whole entry, the tested form may be a part): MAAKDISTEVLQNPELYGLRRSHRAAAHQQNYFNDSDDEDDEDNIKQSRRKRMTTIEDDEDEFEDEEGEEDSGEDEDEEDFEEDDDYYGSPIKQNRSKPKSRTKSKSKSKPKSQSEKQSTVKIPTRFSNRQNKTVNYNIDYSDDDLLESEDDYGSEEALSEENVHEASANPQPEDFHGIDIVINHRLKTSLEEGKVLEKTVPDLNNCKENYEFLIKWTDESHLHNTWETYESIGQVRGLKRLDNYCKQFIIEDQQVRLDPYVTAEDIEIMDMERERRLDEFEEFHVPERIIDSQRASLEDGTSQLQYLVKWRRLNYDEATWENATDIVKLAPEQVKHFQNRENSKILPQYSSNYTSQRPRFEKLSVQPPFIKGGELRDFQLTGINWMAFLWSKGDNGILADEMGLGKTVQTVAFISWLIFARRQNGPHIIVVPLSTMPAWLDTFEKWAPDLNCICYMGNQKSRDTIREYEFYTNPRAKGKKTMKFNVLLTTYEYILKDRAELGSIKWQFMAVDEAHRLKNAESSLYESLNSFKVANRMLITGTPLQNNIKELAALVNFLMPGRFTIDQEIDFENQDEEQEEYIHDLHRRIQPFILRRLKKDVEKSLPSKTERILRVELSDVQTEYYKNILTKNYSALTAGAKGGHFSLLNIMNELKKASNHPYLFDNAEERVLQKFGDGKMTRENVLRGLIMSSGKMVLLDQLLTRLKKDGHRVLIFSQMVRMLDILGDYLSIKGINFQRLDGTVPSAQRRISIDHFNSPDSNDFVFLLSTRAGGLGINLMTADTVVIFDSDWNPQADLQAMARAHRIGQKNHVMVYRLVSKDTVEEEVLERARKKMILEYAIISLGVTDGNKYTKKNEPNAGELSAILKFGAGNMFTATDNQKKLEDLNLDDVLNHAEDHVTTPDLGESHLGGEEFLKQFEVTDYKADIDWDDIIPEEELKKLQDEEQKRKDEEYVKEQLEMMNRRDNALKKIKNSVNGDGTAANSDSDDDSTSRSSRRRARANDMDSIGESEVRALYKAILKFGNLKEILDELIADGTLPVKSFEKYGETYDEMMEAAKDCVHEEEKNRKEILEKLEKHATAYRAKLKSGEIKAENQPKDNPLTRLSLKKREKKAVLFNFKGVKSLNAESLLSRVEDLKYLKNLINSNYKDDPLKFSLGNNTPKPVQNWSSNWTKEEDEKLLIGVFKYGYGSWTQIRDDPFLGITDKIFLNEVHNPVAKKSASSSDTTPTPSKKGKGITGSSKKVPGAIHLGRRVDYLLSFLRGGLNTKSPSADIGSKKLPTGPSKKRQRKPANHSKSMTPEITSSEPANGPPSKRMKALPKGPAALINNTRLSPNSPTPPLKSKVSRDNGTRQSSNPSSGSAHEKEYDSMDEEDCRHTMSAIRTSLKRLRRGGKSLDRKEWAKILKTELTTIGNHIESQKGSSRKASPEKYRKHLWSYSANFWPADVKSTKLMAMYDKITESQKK

Compound	Percent Effect [1] [%]	Percent Effect [2] [%]	Percent Effect [3] [%]	Percent Effect [4] [%]	Percent Effect [5] [%]	Percent Effect [6] [%]	Percent Effect [7] [%]	Percent Effect [8] [%]	Percent Effect [9] [%]	Percent Effect [10] [%]	Percent Effect [11] [%]
COc1ccc(CCNC(=O)C2CCC(Cn3cnnn3)CC2)cc1 (configuration not stated)	-1.81	1.33	15.9	3.74	-1.38	-5.81	5.18	-2.49	5.29	2.56	-1.04
COCC(=O)N1CC[C@H]2C[C@@H](c3nnc(C4CC4)o3)O[C@@H]2C1	-5.18	18.7	-7.93	0.755	1.74	-57.2	19.5	-2.44	4.17	17.5	-6.39
CCOCCOC(C)C(=O)NCc1cn2cc(Br)ccc2n1 (configuration not stated)	-0.315	0	8.27	0.478	1.27	1.18	9.68	-18	5.32	10.4	-1.5
Cc1cccc(NC2CCN(C(=O)Nc3cccc4[nH]ccc34)CC2)n1	-6.98	17.7	-19.6	10.2	6.7	-7.22	3.85	-7.19	4.43	16.5	-8.65
CN(C)C(=O)NC1COC2(CCN(Cc3nccn3C)CC2)C1 (configuration not stated)	0.893	5.2	-3.63	0.435	-7.2	5.81	11.3	-0.051	5.29	6.41	0.228
CC(C)c1nc(C2CCCN2CCCc2nc3ccccc3o2)no1 (configuration not stated)	-2.74	-8.11	-9.61	9.51	1.42	-6.81	-1.62	5.36	2.46	-6.17	0.486
COc1cccc(C(=O)N2CCc3ncnc(C)c3CC2)c1	-2.5	2.74	-0.34	2.4	-5.16	0.399	10.4	2.5	6.25	11.1	-8.63
O=C(NCc1ccccc1)N1CCC2(CC(=O)N(c3ccsc3)C2)C1 (configuration not stated)	-1.66	0	3.29	0.825	0.977	0.417	2.45	-9.22	85.2	6.1	-1.83
Cc1ccc2c(n1)N(C)CCN(C(=O)NC1CC1)C2	-5.82	-2.67	117	-1.66	-7.53	-57.2	4.96	18.6	-3.12	5	-9.39
CCc1c(C(=O)N2CCN(CC(N)=O)CC2)cnn1C(C)(C)C	-6.88	13.2	-1.82	18.1	5.32	3.6	11.9	-6.74	4.43	11.1	-7.68
CN(C)CC1CSCCCN1C(=O)Nc1ccc(C(C)(C)C)cc1 (configuration not stated)	-1.39	5.2	3.67	12.9	-9.96	-5.81	1.57	13.1	4.23	8.97	-4.09
Cc1ccc(CN2CCn3c(C(=O)N(C)C)cnc3C2)s1	-2.48	10.7	8.35	-0.423	-4.53	3.5	7.67	3.77	3.19	8.97	-5.78
O=C(Cc1ccccn1)N1CCN(C(=O)c2cccc3[nH]ncc23)CC1	-1.44	3.8	15.9	-3.99	-0.103	2.8	5.15	4.63	5.21	5.06	-0.724
CCCc1nnsc1C(=O)NCC1CCN(c2ccccn2)CC1	-0.329	11	-5.48	2.44	4.5	11.8	21.3	25.2	5.38	20	-6.53
N#Cc1cccc(NC(=O)N[C@H](CO)c2ccccc2)c1	-2.38	5.41	5.16	5.37	-1.35	3.33	11.6	5.19	1.59	12.2	-2.38
O=C(NCCNc1cnccn1)C1CCN(C(=O)N2CCCC2)CC1	-3.3	19	-1.9	-1.57	-2.36	-5.81	15.6	8.62	-3.12	17.7	-23.5
COCC1CCN(c2cc(C3CN(C)CCO3)nc(C)n2)CC1 (configuration not stated)	-3.57	-5.33	6.9	-0.404	-1.77	0.233	2.38	6.27	-1.06	-3.85	9.94
CC(c1ccccc1)n1c(SCC(=O)O)nnc1-c1ccccc1Cl (configuration not stated)	-3.8	15.3	-8.09	28.7	4.57	-3.53	9.65	13.3	4.21	12.8	-5.19
N#Cc1ccccc1CN1CCCCC1Cn1cncn1 (configuration not stated)	-0.27	13.5	-13.3	-8.54	-5.38	0	-0.54	15.9	9.36	13.6	-5.63
CCn1cnnc1CNC(=O)N1CCCN(C(C)=O)CC1	-6.81	15.6	-0.601	0.0707	0.881	4.84	12.7	1.78	10.5	25.9	-20.1
Cc1ncsc1C(=O)NC1CCN(Cc2cccnc2)CC1	-7.38	10.4	-1.95	18.2	5.43	2.85	7.94	15.2	6.8	14.6	-11.8
CCn1nc(C)cc1C(=O)Nc1cc(F)ccc1OCC1CCCO1 (configuration not stated)	-3.27	2.6	19.7	7.39	0.686	-0.21	9.78	34	4.76	9.41	-11.3
